# Reference: PubChem BioAssay (EPA / NIEHS)
# Results filed as inconclusive are left out. The source made the active and inactive calls. How the source made its calls, unless noted: active means hit-call score of the fitted dose curve at least 0.9, where 1 is the maximum; inactive means score below 0.9.
# Assays:
# [1] = STM_H9_OrnCyssISnorm_ratio: Stemina devTOX quickPredict H9 human embryonic stem cell (hESC)-based Assay for Ornithine (ORN):Cystine (CYSS) Ratio (AID 2283714; active means hit-call score of the fitted dose curve at least 0.9, where 1 is the maximum)
# Outline: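 Ratio of internal-standard-normalized ornithine to cystine, measured by UPLC-HRMS in spent media from the last 24 h. H9 cells kept pluripotent, dosed 72 h with daily media and compound renewal; DMSO 0.1% serves as baseline.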
# [2] = CCTE_Shafer_MEA_acute_burst_duration_mean: CCTE's Neural Acute Assay for Mean Burst Duration, Shafer Lab (AID 2284014);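 further: hits are decreases in mean burst duration relative to DMSO controls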
# Outline: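 Mean burst duration was compared between a 40 min baseline and a 40 min recording in the presence of compound (0.03-40 uM, 37 C), giving percent change per well. Cultures were rat cortical neurons at DIV 13 or 15; wells needed ≥10 active electrodes.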
# [3] = CCTE_Shafer_MEA_acute_per_burst_spike_number_mean: CCTE's Neural Acute Assay for Average Number of Spikes Per Burst, Shafer Lab (AID 2284015);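 further: hits are decreases in mean spikes per burst versus baseline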
# Outline: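 Percent change in mean spikes per single-electrode burst is compared between a 40 min baseline and a 40 min recording with compound (0.03-40 uM). Cultures were rat cortical neurons on MEA plates at DIV 13 or 15, recorded at 37 C, with DMSO as the negative control.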
# [4] = CCTE_Shafer_MEA_acute_interburst_interval_mean: CCTE's Neural Acute Assay for Mean Interburst Interval, Shafer Lab (AID 2284016);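 further: percent change of mean interburst interval versus each well's own pre-dose baseline; curves fitted for decrease in interburst interval relative to DMSO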
# Outline: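 Percent change in mean single-electrode interburst interval was calculated per well from 40 min recordings before and after compound (0.03-40 uM). Recordings were made at 37 C on rat cortical cultures at DIV 13 or 15, with spikes detected at 8x rms threshold.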
# [5] = CCTE_Shafer_MEA_acute_burst_percentage_mean: CCTE's Neural Acute Assay for Percentage of Spikes in a Burst, Shafer Lab (AID 2284017);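 on AC50: curve fitted for loss of signal so potency reflects decreased burst percentage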
# Outline: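 Well-level mean burst percentage from a 40-min recording after compound (0.03-40 uM) expressed as percent change from a 40-min baseline at 37C. Cultures: primary rat cortical neurons on MEA, dosed on DIV 13 or 15; fitted downward relative to DMSO.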
# [6] = CCTE_Shafer_MEA_dev_network_spike_peak: CCTE's Neural Network Formation Assay for Mean Number of Electrodes in Network Spike, Shafer Lab (AID 2284049)
# Outline: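 Rat cortical primary culture, 1.5 x 10^5 cells/well, 48-well MEA (16 electrodes/well). Dosing day 0 through DIV 12, full media/compound exchange DIV 5, 9. AxIS adaptive spike detection; AUC over days 5/7/9/12; loss-of-signal vs DMSO.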
# [7] = CCTE_Shafer_MEA_dev_spike_duration_mean: CCTE's Neural Network Formation Assay for Mean Spike Duration, Shafer Lab (AID 2284051);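 further: mean network spike duration pooled as area under curve over DIV 5 to 12 recordings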
# Outline: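 Spontaneous activity was recorded on days 5, 7, 9 and 12 from rat cortical cultures grown on microelectrode arrays and dosed continuously from day 0, with media and compound renewed after the DIV 5 and 9 recordings. Network-spike duration was collapsed by area under the curve.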
# [8] = CCTE_Shafer_MEA_dev_network_spike_duration_std: CCTE's Neural Network Formation Assay for Standard Deviation of Network Spike Duration, Shafer Lab (AID 2284052);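 further: hits are decreases in network spike duration SD versus DMSO vehicle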
# Outline: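 Network spike duration variability was collapsed across recordings on days 5, 7, 9 and 12 by trapezoidal area-under-curve and fitted downward against DMSO. Cultures were rat cortical neurons on PEI-coated MEA plates, dosed continuously from plating, refed with compound DIV 5/9.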
# [9] = CCTE_Shafer_MEA_dev_per_network_spike_spike_number_mean: CCTE's Neural Network Formation Assay for Mean Number of Spikes in a Network Spike, Shafer Lab (AID 2284053)
# Outline: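 Mean spike count within each network spike, taken in a 0.05 s window at its peak, was recorded on days 5, 7, 9 and 12 and integrated as trapezoidal area under the curve. Rat cortical cultures on MEA plates received continuous compound from day 0, refreshed at medium changes on DIV 5 and 9.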
# [10] = CCTE_Shafer_MEA_dev_LDH: CCTE's Lactate Dehydrogenase Assay for Cytotoxicity in the Neural Network Formation Assay, Shafer Lab (AID 2284068; active means hit-call score of the fitted dose curve at least 0.9, where 1 is the maximum;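 further: exposure for twelve days from plating with re-dosing on DIV 5 and 9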)
# Outline: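 Primary rat cortical neurons were cultured on PEI-coated MEA plates and exposed from plating through day 12, with compound renewed at medium changes on DIV 5 and 9. LDH activity was read spectrophotometrically; loss of signal versus DMSO indicates reduced viability.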
# [11] = CCTE_Shafer_MEA_dev_mutual_information_norm: CCTE's Neural Network Formation Assay for Mutual Information Normalization, Shafer Lab (AID 2284091)
# Outline: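 Shared information across electrodes, tracked on days 5, 7, 9 and 12 of network development and collapsed as trapezoidal area under the curve. Rat cortical cultures were treated continuously from plating, with treatment renewed at feeds on DIV 5 and 9; DMSO baseline, negative-direction fit.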
# [12] = CCTE_Shafer_MEA_dev_correlation_coefficient_mean: CCTE's Neural Network Formation Assay for Mean Correlation Coefficient, Shafer Lab (AID 2284093)
# Outline: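 Primary rat cortical neurons on PEI-coated 48-well MEA plates (16 electrodes/well) were exposed from plating day 0 through DIV12, with compound renewed at DIV5 and 9. Pairwise spike correlations were averaged per well; trapezoidal AUC across DIV5, 7, 9, 12.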
# [13] = TAMU_PeakParms_SingleDonor1434_Chronotropy: Texas A&M University (TAMU) 1.5-hr Human Induced Pluripotent Stem Cell (iPSC)-derived Cardiomyocytes Calcium (Ca+2) Flux Assay for Cardiotoxicity: Chronotropy (changes in peak frequency) (AID 2284217); details: actives raise or lower the signal
# Outline: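 Beat rate, as mean Ca2+-flux peak frequency, was read from donor 1434 iPSC cardiomyocytes 90 min after exposure to 0.2–100 uM test chemical (0.5% DMSO). Wells that stopped beating were excluded; EC05 from bidirectional DMSO-referenced fitting.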
# [14] = target: Estrogen receptor (Homo sapiens) (UniProt P03372); assay: OT_ER_ERaERa_1440: Odyssey Thera (OT) 24-hour HEK293T Protein-Complementation Assay for Estrogen Receptor-alpha/-alpha Homodimer (AID 2283349; active means hit-call score of the fitted dose curve at least 0.9, where 1 is the maximum;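 further: hits raise fluorescence above DMSO for agonists and antagonists alike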)
# Outline: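 HEK293T, stable ERα LBD (aa 310-547) homodimer PCA; 24 h compound exposure; mean fluorescence intensity (nuclear for agonists, nuclear plus cytoplasmic for antagonists) vs vehicle; positive fitting direction, DMSO baseline.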
# [15] = target: Estrogen receptor (Homo sapiens) (UniProt P03372); assay: OT_ER_ERaERa_0480: Odyssey Thera (OT) 8-hour HEK293T Protein-Complementation Assay for Estrogen Receptor-alpha/-alpha Homodimer (AID 2283351; active means hit-call score of the fitted dose curve at least 0.9, where 1 is the maximum;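 further: rise in fluorescence from reassembled reporter fragments on ERα LBD homodimer in nucleus or whole cell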)
# Outline: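 HEK293T cells stably expressing a PCA pair of ER alpha LBD (residues 310-547) were dosed for 8 hours. The gain in fluorescence intensity, nuclear for agonists and whole-cell for antagonists, was measured by laser scanning cytometry against DMSO vehicle.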
# [16] = target: Estrogen receptor (Homo sapiens) + Estrogen receptor beta (Homo sapiens) (UniProt P03372+Q92731); assay: OT_ER_ERaERb_1440: Odyssey Thera (OT) 24-hour HEK293T Protein-Complementation Assay for Estrogen Receptor-alpha/-beta Homodimer (AID 2283356; active means hit-call score of the fitted dose curve at least 0.9, where 1 is the maximum;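 further: heteromer of ER alpha and ER beta binding domains; hits raise reporter fluorescence and both agonists and antagonists give an increase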)
# Outline: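 24 h exposure; HEK293T PCA cells with ERα/ERβ LBD fragments; signal rise in nuclear or whole-cell fluorescence over vehicle.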
# [17] = target: Estrogen receptor (Homo sapiens) (UniProt P03372); assay: OT_ERa_GFPERaERE_0480: Odyssey Thera (OT) 8-hour HeLa Transcription Induction Assay for Estrogen Receptor (AID 2283381)
# Outline: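 Fluorescence microscopy with high-content image analysis measures ERE-driven GFP induction in HeLa cells at 8 h post-dose. Increases fitted against DMSO baseline.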
# [18] = target: Estrogen receptor (Homo sapiens) (UniProt P03372); assay: OT_ERa_GFPERaERE_0120: Odyssey Thera (OT) 2-hour HeLa Transcription Induction Assay for Estrogen Receptor (AID 2283382; active means hit-call score of the fitted dose curve at least 0.9, where 1 is the maximum)
# Outline: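 Fluorescence-microscopy images of the GFP-ERα/ERE reporter, scored by high-content image algorithms, give the readout. HeLa exposure lasted 2 h, and only signal increase over DMSO was fitted.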
# [19] = system: guinea pig Dopamine Transporter (DAT), gene 100714898; assay: NVS_TR_gDAT: NovaScreen (NVS) Transporter Assay for guinea pig Dopamine Transporter (DAT) (AID 2283369; active means hit-call score of the fitted dose curve at least 0.9, where 1 is the maximum;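 further: active compounds lower bound radioligand signal relative to DMSO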)
# Outline: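 Primary pass: duplicate wells at 25 uM, threshold e.g. 30% inhibition. Follow-up: singleton concentration-response, highest 50 uM. Radioligand binding on guinea pig striatal membranes, 2 h, filtration scintillation detection.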
# Sequence of Estrogen receptor (Homo sapiens) (P03372 whole entry, looked up, the tested form may be a part): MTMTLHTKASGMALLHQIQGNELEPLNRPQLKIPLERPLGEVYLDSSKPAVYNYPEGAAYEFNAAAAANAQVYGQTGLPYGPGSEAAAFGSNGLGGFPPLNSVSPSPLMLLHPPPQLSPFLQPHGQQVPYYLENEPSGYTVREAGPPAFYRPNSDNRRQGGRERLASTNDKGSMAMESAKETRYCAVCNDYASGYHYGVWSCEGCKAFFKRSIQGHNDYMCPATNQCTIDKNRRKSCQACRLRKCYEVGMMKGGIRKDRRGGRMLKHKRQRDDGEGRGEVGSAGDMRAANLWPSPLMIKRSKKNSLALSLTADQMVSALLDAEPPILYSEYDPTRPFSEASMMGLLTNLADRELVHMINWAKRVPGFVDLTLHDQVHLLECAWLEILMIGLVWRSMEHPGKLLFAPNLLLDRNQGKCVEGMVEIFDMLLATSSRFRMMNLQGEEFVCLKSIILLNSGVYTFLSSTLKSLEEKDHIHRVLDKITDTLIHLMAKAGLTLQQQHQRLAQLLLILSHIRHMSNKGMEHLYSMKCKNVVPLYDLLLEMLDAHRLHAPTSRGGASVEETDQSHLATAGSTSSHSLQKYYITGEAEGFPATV
# Sequence of Estrogen receptor (Homo sapiens) + Estrogen receptor beta (Homo sapiens) (P03372 whole entry, looked up, the tested form may be a part): as above
# Sequence of Estrogen receptor (Homo sapiens) + Estrogen receptor beta (Homo sapiens) (Q92731 whole entry, looked up, the tested form may be a part): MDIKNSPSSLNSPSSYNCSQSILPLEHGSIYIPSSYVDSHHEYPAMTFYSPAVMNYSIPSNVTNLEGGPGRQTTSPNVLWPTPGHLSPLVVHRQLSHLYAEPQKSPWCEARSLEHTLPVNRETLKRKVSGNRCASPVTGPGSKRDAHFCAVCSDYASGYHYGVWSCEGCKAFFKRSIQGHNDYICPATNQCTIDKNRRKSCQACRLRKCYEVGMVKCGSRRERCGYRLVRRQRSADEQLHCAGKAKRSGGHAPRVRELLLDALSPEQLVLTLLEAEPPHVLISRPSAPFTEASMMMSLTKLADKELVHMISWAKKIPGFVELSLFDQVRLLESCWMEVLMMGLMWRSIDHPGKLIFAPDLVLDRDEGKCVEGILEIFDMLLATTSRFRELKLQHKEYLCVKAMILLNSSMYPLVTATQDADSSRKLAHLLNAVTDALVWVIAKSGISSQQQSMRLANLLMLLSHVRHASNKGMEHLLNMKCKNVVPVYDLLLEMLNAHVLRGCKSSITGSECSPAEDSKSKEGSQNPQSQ
structure (smiles),measurement,setting,value
O=c1c2ccccc2c(=O)c2c1cc(Cl)c1[nH]c3c([nH]c12)c(Cl)cc1c(=O)c2ccccc2c(=O)c13,AC50,[1],10 µM (active)
same,outcome,[2],inactive
same,outcome,[3],inactive
same,outcome,[4],inactive
same,AC50,[5],21 µM (active)
Cc1ccc(OP(=O)(Oc2ccc(C)cc2)Oc2ccc(C)cc2)cc1 (tested in a mixture with another compound),AC50,[1],61.9 µM (active)
same,outcome,[2],inactive
same,AC50,[3],3.99 µM (active)
same,AC50,[4],7.32 µM (active)
same,AC50,[5],6.45 µM (active)
same,outcome,[6],inactive
same,outcome,[7],inactive
same,outcome,[8],inactive
same,outcome,[9],inactive
same,outcome,[10],inactive
same,outcome,[11],inactive
same,outcome,[12],inactive
same,outcome,[13],inactive
CC1CCCC1.[C-]#[O+].[C-]#[O+].[C-]#[O+].[Mn],outcome,[6],inactive
same,outcome,[7],inactive
same,outcome,[8],inactive
same,outcome,[9],inactive
same,outcome,[10],inactive
same,outcome,[11],inactive
same,outcome,[12],inactive
same,AC50,[13],50 µM (active)
c1ccc2c(c1)CCCC2,outcome,[14],inactive
same,outcome,[15],inactive
same,outcome,[16],inactive
same,outcome,[17],inactive
same,outcome,[18],inactive
CNC(=O)Oc1cc(C)c(SC)c(C)c1,AC50,[19],25 µM (active)
O=[N+]([O-])O,outcome,[2],inactive
same,outcome,[3],inactive
same,outcome,[4],inactive
same,outcome,[5],inactive
